The values that follow come from ChEMBL document CHEMBL3988442, “University of Dundee, Small-Polar-MMV Screening Library” (2021).

For some assays here: Results with a measured potency or affinity are listed apart.

Set-up in all cases: scale not given: direction of the effect not stated beside the values
Assay [1] addresses Protein translocase subunit SecA (Escherichia coli (strain K12)) (UniProt P10408). The experiment in a line: Assay to Identify E. coli SecA ATPase Inhibitors. The format is functional. To be noted: 30 µM.
Assay [2] deals with T1, Ubiquitin-activating enzyme e1, putative (Leishmania donovani (strain BPK282A1)) (UniProt E9BSI1).
T1 sequence (whole entry): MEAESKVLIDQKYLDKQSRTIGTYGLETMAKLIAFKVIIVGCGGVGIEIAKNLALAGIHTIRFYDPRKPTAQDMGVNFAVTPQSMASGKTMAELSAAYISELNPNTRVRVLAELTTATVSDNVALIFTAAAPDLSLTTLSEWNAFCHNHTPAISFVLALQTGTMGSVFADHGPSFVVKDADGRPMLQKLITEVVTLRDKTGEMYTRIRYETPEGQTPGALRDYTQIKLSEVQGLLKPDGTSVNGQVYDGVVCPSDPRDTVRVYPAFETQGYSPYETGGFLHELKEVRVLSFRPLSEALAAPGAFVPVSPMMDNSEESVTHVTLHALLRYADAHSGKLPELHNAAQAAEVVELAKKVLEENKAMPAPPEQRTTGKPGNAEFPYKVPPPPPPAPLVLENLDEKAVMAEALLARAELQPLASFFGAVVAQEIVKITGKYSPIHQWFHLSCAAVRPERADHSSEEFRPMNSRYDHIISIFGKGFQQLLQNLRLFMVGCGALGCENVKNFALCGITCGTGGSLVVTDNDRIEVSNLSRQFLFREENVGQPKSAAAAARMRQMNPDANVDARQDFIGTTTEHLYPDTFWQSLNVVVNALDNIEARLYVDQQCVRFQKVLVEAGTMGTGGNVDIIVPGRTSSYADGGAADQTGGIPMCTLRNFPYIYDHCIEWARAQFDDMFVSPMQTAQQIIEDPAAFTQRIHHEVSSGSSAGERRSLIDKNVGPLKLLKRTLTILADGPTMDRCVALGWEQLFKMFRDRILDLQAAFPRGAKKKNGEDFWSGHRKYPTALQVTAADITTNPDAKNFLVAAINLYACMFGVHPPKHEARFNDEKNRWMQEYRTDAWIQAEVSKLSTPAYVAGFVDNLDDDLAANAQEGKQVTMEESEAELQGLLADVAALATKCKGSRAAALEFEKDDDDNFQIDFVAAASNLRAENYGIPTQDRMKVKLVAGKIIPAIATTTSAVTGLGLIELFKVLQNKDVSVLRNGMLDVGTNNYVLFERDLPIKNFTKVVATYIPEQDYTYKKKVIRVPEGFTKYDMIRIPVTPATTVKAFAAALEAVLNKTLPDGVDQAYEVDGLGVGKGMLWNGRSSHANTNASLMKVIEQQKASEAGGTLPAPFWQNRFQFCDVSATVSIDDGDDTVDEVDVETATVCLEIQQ
The experiment in a line: Leishmania donovani Ubiquitin Activating Enzyme (LdE1). Format: functional. Particulars: 30 µM.

Assay [3] deals with Sialic acid-binding Ig-like lectin 9 (Homo sapiens) (UniProt Q9Y336). In words: Hs-Siglec9 ALPHAscreen SOP 20170721. To be noted: 10 µM. In general terms: In Alpha technology, singlet oxygen from a donor bead excites a nearby acceptor bead.
Chain of Sialic acid-binding Ig-like lectin 9 (Homo sapiens) (Q9Y336 whole entry): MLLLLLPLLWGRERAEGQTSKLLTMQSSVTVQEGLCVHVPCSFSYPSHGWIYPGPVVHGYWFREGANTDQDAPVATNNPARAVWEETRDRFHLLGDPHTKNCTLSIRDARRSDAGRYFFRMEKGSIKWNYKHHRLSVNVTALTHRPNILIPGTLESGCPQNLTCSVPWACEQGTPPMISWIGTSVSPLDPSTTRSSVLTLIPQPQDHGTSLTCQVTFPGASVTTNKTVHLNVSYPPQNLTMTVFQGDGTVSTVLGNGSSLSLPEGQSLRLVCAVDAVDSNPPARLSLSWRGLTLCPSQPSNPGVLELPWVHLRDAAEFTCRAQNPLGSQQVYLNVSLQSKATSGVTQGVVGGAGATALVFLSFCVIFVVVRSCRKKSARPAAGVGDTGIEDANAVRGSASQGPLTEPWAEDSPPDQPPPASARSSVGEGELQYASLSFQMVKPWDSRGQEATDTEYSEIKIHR
The subject of assay [4] is Trypanosoma cruzi. The experiment in a line: Trypanosoma cruzi phosphomannomutase and mannose-1-phosphate guanylyltransferase assay. The format is functional. To be noted: 10 µM.
In assay [5] the target is T2, Arginase-2, mitochondrial (Homo sapiens) (UniProt P78540).
T2 sequence (whole entry): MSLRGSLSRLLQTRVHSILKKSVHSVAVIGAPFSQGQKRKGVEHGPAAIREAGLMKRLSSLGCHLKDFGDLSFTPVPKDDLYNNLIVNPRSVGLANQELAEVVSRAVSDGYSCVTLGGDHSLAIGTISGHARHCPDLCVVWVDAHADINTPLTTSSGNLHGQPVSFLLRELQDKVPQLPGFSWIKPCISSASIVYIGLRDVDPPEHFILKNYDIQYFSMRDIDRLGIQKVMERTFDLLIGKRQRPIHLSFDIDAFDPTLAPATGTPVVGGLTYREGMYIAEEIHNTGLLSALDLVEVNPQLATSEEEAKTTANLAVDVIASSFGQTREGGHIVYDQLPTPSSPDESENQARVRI
In words: in vitro enzyme assay to detect the production of urea directly proportional to the activity of Arginase II. Further: in the data most compounds retested in dose-response had high values. Format: functional. Particulars: 33.3 µM.

For assay [6], the target named is T3, Proteasome subunit beta (Trypanosoma cruzi) (UniProt O96673).
T3 sequence (whole entry): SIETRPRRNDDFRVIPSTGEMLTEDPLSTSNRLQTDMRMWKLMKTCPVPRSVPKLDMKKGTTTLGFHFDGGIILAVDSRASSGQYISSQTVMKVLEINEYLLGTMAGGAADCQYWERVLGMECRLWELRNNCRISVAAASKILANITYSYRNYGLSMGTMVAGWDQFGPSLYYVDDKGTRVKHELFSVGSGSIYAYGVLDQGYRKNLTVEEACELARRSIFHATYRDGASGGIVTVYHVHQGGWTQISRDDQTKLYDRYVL
The experiment in a line: Trypanosoma cruzi proteasome chymotrypsin-like activity (TcProtChymo) assay. Further: in the data most compounds retested in dose-response had high values. To be noted: 9.37 µM. Format: functional.

For assay [7], the species on record is Homo sapiens. The experiment in a line: To identify inhibition of the IFN signalling (Jak-Stat) pathway via expression of an eGFP reporter gene under the control of an IFN-stimulated response element (ISRE) containing MxA promoter. Particulars: 30 µM. The format is functional.
Assay [8] concerns the target T4, Tyrosyl-tRNA synthetase, putative (Trypanosoma cruzi (strain CL Brener)) (UniProt Q4DSP6).
T4 sequence (whole entry): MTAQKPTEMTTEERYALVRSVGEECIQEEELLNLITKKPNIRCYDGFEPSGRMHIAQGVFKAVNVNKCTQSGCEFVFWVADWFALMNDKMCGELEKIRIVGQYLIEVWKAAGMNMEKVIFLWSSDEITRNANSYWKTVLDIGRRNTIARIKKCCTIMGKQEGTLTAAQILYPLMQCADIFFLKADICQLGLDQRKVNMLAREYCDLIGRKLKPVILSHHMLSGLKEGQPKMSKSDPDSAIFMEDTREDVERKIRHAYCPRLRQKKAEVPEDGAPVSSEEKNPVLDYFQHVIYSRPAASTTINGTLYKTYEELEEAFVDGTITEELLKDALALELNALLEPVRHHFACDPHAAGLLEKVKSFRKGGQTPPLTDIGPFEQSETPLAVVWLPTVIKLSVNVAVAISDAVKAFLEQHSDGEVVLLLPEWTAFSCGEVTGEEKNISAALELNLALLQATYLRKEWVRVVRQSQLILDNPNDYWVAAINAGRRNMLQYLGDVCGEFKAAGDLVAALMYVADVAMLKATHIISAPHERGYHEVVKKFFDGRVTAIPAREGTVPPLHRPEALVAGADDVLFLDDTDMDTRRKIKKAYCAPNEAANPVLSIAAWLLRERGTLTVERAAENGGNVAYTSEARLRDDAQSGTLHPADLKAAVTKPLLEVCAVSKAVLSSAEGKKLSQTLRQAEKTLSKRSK
In words: Trypanosoma cruzi tyrosyl tRNA synthetase (TcYRS) _High Tyrosine SOP. Further: in the data most compounds retested in dose-response had high values. Format: functional. Particulars: 30 µM.

The target of assay [9] is T4, Tyrosyl-tRNA synthetase, putative (Trypanosoma cruzi (strain CL Brener)). The experiment in a line: Trypanosoma cruzi tyrosyl tRNA synthetase (TcYRS) SOP. The format is functional. To be noted: 30 µM.
Assay [10] has as its target Chromo domain-containing protein 1 (Saccharomyces cerevisiae (strain ATCC 204508 / S288c) (Baker's yeast)) (UniProt P32657). In words: ScCHD-1 Enzyme Inhibition Assay. Further: in the data most compounds retested in dose-response had high values. Format: functional. To be noted: 30 µM.

Chain of Chromo domain-containing protein 1 (Saccharomyces cerevisiae (strain ATCC 204508 / S288c) (Baker's yeast)) (P32657 whole entry, the tested form may be a part): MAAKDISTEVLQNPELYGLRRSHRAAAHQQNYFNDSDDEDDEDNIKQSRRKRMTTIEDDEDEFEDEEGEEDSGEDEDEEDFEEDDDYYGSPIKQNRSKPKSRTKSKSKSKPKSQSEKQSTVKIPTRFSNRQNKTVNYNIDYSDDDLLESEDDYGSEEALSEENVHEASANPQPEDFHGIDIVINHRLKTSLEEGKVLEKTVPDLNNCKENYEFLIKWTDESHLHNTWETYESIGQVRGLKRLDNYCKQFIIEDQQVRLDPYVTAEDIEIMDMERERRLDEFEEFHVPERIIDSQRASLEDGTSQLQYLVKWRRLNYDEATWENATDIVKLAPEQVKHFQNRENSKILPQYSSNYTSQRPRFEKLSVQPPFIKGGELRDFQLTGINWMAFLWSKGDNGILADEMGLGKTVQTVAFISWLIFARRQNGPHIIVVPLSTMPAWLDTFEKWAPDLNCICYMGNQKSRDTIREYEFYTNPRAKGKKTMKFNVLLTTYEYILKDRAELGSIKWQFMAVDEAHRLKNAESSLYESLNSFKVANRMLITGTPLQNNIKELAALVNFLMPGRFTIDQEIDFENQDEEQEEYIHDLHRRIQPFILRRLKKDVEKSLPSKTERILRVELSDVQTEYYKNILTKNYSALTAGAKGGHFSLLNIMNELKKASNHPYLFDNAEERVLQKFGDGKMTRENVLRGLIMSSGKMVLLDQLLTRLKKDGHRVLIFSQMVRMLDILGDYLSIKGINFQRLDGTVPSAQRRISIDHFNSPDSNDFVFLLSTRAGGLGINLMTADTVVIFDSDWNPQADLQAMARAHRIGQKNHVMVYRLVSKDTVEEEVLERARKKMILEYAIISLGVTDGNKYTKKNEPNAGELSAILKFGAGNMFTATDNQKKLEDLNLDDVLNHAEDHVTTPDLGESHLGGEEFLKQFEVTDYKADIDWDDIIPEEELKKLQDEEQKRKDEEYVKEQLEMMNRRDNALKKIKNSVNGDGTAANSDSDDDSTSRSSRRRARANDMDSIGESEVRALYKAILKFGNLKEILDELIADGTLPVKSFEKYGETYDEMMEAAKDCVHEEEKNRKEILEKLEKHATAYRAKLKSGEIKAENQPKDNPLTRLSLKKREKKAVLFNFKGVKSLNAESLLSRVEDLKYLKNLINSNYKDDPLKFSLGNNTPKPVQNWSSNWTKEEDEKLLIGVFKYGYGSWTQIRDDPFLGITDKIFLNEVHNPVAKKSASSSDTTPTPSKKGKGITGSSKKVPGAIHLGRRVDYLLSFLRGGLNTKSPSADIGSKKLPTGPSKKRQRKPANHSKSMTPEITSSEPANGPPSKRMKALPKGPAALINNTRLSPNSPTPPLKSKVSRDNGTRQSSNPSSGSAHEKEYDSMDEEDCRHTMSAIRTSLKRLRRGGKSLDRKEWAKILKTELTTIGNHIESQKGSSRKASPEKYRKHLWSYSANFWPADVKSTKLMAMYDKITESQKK
Chain of Protein translocase subunit SecA (Escherichia coli (strain K12)) (P10408 whole entry): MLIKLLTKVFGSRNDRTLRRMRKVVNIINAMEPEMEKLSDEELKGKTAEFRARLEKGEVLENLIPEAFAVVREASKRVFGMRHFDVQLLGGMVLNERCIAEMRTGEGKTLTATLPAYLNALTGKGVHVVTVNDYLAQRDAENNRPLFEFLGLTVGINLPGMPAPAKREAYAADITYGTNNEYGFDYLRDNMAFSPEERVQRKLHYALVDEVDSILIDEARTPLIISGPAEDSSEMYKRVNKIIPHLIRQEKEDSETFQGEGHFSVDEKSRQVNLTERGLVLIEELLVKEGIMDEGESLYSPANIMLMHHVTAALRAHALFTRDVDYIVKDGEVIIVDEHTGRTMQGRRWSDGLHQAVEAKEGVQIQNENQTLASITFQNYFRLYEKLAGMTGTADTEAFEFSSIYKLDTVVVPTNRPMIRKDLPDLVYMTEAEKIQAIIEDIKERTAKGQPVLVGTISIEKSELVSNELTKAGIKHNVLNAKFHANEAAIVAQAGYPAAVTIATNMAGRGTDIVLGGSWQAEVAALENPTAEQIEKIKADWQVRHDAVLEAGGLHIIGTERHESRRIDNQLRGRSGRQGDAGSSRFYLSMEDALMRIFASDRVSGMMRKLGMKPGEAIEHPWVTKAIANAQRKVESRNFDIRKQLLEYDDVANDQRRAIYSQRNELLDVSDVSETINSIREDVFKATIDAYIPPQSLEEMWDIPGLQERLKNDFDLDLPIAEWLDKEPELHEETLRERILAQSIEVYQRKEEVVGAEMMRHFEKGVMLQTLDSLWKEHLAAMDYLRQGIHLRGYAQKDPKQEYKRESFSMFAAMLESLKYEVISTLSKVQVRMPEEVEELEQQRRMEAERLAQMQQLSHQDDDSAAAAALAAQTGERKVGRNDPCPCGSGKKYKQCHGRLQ

For `O=C1CCCc2nccc(-c3ccccc3)c21`, the Percent Effect was 3.95% in assay [1]; 22.7% in assay [2]; -10% in assay [3]; 2.56% in [4]; 0.443% in [5]; 27.1% in assay [6]. Also, the Percent Effect is 9.37% in assay [7], 3.17% in assay [8], -45% in [9] and -16.7% in assay [10].
Consider `CC(C)N1CCO[C@H]2CN(C(=O)c3ccc(N(C)C)cc3)C[C@H]21`, for which the Percent Effect in assay [1] is -3.12%; in assay [2], 1.3%; in [3] it was -9.38%; in [4] it was -6.13%; in assay [5], 3.64%; in [6], 15.6%. Also, the Percent Effect in assay [7] is 4.68%; in assay [8], 8.95%; in [9], 12.8%; in assay [10], -3.55%.
In the case of `NC(=O)CN1CCC(NC(=O)Nc2nccs2)CC1`, the Percent Effect in assay [1] is -1.25%; in assay [2], 15.4%; in assay [3], -19.1%; in assay [4], 9.11%; in assay [5] it was -0.82%; in assay [6], 13.1%. Moreover, the Percent Effect in [7] was 5.92%; in assay [8], 1.44%; in assay [9] it was 20.5%; in [10], -8.95%.
Regarding `O=C(NCCNC(=O)c1scnc1Cl)c1ccccc1`, the Percent Effect in assay [1] was -3.41%; in assay [2], 16%; in assay [3] it was 3.33%; in [4] it was 2.01%; in [5] it was -0.887%; in assay [6] it was 14.2%. The Percent Effect in [7] is 9.89%; in [8], 7.89%; in assay [9], 17.9%; in assay [10], -5%.
In the case of `CC(C)(N)C(=O)N1CCCC1c1cncc(Oc2ccc(F)cc2)n1` (stereo not given), the Percent Effect in [1] is -4.32%; in assay [2] it was 17.3%; in assay [3], 10.6%; in [4], 0.789%; in assay [5], -0.443%; in assay [6], 1.31%. The Percent Effect in [7] was -1.85%; in assay [8] it was 6.35%; in assay [9], 15%; in assay [10] it was -24.2%.
In the case of `CCCn1nc2c(cc1=O)CN(CC(=O)Nc1ccncc1)CC2`, the Percent Effect was -3.45% in [1]; 10.4% in [2]; 6.89% in [3]; -3.17% in assay [4]; 2.25% in [5]; 17.2% in assay [6]. Also, the Percent Effect is 3.95% in [7], 3.92% in assay [8], 11.8% in assay [9] and -14.2% in [10].
Take `CC(C)n1[nH]c(=O)c2c1NC(=O)CC2c1cccnc1` (stereo not given): the Percent Effect was found to be 0.982% in assay [1]; 13.5% in [2]; 1.14% in assay [3]; 0.873% in assay [4]; 1.75% in assay [5]; 18.7% in assay [6]. Further, the Percent Effect in assay [7] was 23.6%; in assay [8], 3.72%; in [9] it was 19.5%; in assay [10], -3.39%.
With `COCCCNc1nccc(-c2c[nH][nH]c2=O)n1`, the Percent Effect in assay [1] is -1.57%; in assay [2], 8%; in assay [3] it was -3.19%; in [4], -6.63%; in assay [5], -3.55%; in assay [6], 19.9%. Besides, the Percent Effect in assay [7] was 12.9%; in assay [8], -1.58%; in assay [9], 0%; in [10], -11.7%.
With `Cc1ccsc1CN(C)Cc1nc2c(cnn2C)c(=O)[nH]1`, the Percent Effect in assay [1] is 0.7%; in assay [2], 15.4%; in assay [3], -7.51%; in assay [4], 0.845%; in assay [5], 2.05%; in assay [6], 10.7%. Further, the Percent Effect is 27.3% in assay [7], 7.18% in [8], 18.1% in assay [9] and -3.14% in [10].
For `CC(=O)N1CCC2(CCN(C(=O)c3ccc(C)c(C(F)(F)F)c3)CC2)C1`, the Percent Effect was -3.18% in assay [1]; 14.3% in assay [2]; 1.63% in [3]; -7.69% in assay [4]; 7.29% in assay [5]; 19.5% in assay [6]. Also, the Percent Effect in assay [7] is 17.8%; in assay [8] it was 7.89%; in assay [9], 0%; in assay [10] it was -3.98%.
Turning to `CN(C)S(=O)(=O)N1CCN(C(=O)c2ccc3ccn(C)c3c2)CC1`, the Percent Effect in assay [1] was -5.48%; in assay [2], 8.11%; in [3], 12%; in [4] it was 5.72%; in [5], 8.74%; in assay [6], 13.9%. Further, the Percent Effect in [7] is 5.78%; in assay [8] it was 2.66%; in assay [9], 9.76%; in [10], -5.25%.
